# Bioassay records deposited in PubChem by several laboratories.
# FBA Mtb inh: Mtb FBA enzyme inhibitors, primary screen, biochemical, fluorescence, strain H37Rv. Fructose-bisphosphate aldolase (Mycobacterium tuberculosis (strain ATCC 25618 / H37Rv)), …. purified M. tuberculosis FBA, fluorescence read-out. inhibition, % at 1 µM. actives 2.3% (n = 360,000). AID 588726, 2011; in the data active = inhibition above about 27%;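 also: 0% = vehicle and 100% = reference inhibitor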
# Target sequence (P9WQA3 whole entry, looked up): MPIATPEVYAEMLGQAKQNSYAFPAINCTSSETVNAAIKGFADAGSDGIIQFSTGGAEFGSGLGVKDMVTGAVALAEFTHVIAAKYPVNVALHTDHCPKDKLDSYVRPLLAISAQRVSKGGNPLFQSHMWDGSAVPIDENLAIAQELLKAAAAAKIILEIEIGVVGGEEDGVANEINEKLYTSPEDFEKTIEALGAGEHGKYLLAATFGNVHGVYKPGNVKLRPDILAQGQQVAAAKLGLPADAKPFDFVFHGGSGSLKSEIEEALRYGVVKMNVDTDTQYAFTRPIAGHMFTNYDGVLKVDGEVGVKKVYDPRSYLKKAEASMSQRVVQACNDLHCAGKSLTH
# Mtb hypoxia inh: PubChem AID 1159583; M. tuberculosis hypoxia-regulated fluorescent reporter, fluorescence; fluorescence inhibition, % (no concentration beside the values); actives 0.1% (n = 300,000); in the data active = fluorescence inhibition mostly above about 23%, no sharp cut-off; inactive = mostly below about 17%
# VHR inh abs: VHR1 phosphatase inhibitors, primary screen, biochemical, absorbance, uHTS; Dual specificity protein phosphatase 3 (Homo sapiens), P51452; actives 0.52% (n = 290,000); inhibition, % at 13.3 µM; recombinant VHR phosphatase, pNPP absorbance; AID 1654, 2009; in the data active = inhibition above about 50%
# GDH-TPI inh: GDH-TPI coupling enzyme inhibitors, primary screen, artefact control for M. tuberculosis FBA inhibitor project, biochemical, absorbance, full deck. GDH-TPI coupled enzyme counterscreen, NADH absorbance. inhibition, % at 4.8 µM. actives 1.2% (n = 360,000). AID 588335, 2011; in the data active = inhibition above about 30%;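 also: 0% = DMSO wells and 100% = wells lacking the enzyme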
# Mtb betalactam: beta-lactam sensitization of Mtb H37Rv, H37Rv; M. tuberculosis H37Rv growth with meropenem, percent inhibition; inhibition, % at 25 µM; actives 0.27% (n = 330,000); AID 434955, 2010; call rule not given here;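 also: growth measured after seven days incubation then overnight dye step; 0% = bacteria only wells and 100% = bacteria with antibiotic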
# An asterisk follows results filed as active; · = no result given; + = active, no number. In the library only some 3.6% were active in any assay of this set; here they are far more common.
SMILES,FBA Mtb inh,Mtb hypoxia inh,VHR inh abs,GDH-TPI inh,Mtb betalactam
CCOP(=O)(Oc1ccccc1)c1c([N+](=O)[O-])cc(C(F)(F)F)cc1[N+](=O)[O-] (configuration not stated),1,42*,-13,5,99
CN(C)c1ccc(C=Nc2ccc(N(C)C)cc2)cc1,-1,·,26,32*,30
CCOc1cc(C(=O)NCC2CCCO2)cc(OCC)c1OCC (configuration not stated),-2,1,6,2,-8
Cc1cc(=O)oc2cc3c(cc12)OCCN3,+,·,30,18,-4
O=C(O)c1cccc(NC(=S)NN=Cc2ccccc2OCc2cccc(Br)c2)c1,·,-3,·,·,·
O=c1cc(O)c2c(=O)n(-c3ccccc3)c3c(c2o1)CCCCC3,2,2,-7,32*,-2
COc1ccc(OC)c(C=NNC(=S)NCCc2ccccc2)c1,·,9,·,·,·
Cn1nc(C(F)(F)F)c(C=NOC(=O)c2ccccc2)c1Sc1ccc(Cl)cc1,·,6,·,·,·
CC1(c2ccc(Cl)cc2)NC(=O)N(CC(=O)NC2CCCCC2)C1=O (configuration not stated),1,15,·,-1,-5
COC(=O)C1=C(c2cc3ccccc3s2)CC2CCC1N2C(=O)N1CCCCC1 (configuration not stated),·,3,·,·,·
O=C(NCCc1cccc(Cl)c1)C1CCC(=O)N(Cc2ccc(Cl)cc2)C1 (configuration not stated),0,-9,59*,0,8
O=C(Cn1ncc2c([nH]c3ccccc32)c1=O)N1CCN(c2ccc(F)cc2)CC1,-3,11,51*,-9,-4
COc1ccc(/C=N/NC(=O)c2cc(C)oc2C)cc1OCc1ccccc1,-1,·,-3,32*,0
CCNC(=S)N/N=C(\C)c1cc2ccccc2o1,-4,·,3,47*,90
CC(C)C(=O)Nc1ccc(-c2nc3ncccc3o2)cc1,+,4,-24,41*,-3
COc1ccc2oc3ccc(OC)cc3c(=O)c2c1,49*,10,19,1,40
CC1C=C(C(=O)N2CCN(Cc3ccccc3)CC2)OC(OCc2ccc(CO)cc2)C1 (configuration not stated),·,9,·,·,·
Cc1nccc2c1[nH]c1ccc(Br)cc12,7,·,·,9,7
CC1(C(=O)N2CC3(CC(c4cccc([N+](=O)[O-])c4)=NO3)CC2C(=O)NCC(N)=O)CC1 (configuration not stated),·,0,·,·,·
O=C1Nc2ccccc2C(=O)N2C1C1C(=O)N(Cc3ccccc3)C(=O)C1C2c1cccc(Br)c1 (configuration not stated),·,7,·,·,·
Cc1n[nH]c(=O)nc1NN=Cc1cccs1,·,7,·,·,·
CC(=NNc1nccnc1Cl)c1ccc(Cl)c(Cl)c1,·,4,·,·,·
COc1ccc2[nH]c(C(=O)N/N=C/c3ccccc3OC)cc2c1,5,·,6,38*,-4
O=C1CCCC2=C1C(c1ccc(O)c(O)c1)Nc1ccc3ccccc3c12 (configuration not stated),2,3,·,14,9
COC(=O)c1[nH]c2cc(OC)c(OC)cc2c1NC(=O)c1cccc(OC)c1,-2,·,19,32*,20
COc1ccc(-n2c(O)c(C=NNS(=O)(=O)c3cc(C)ccc3C)c3ccccc3c2=O)cc1OC,·,3,·,·,·
CCOc1cccc(-c2c(C(=O)N/N=C/c3sccc3C)nnn2-c2nonc2N)c1,-1,·,10,32*,4
